Laboratory results reported in PubChem BioAssay (EPA / NIEHS).
Several values for one entry are separate records, joined by “and”; a condition that tells them apart may be missing. Equal values may be shown once. Records with an inconclusive call do not appear. More than one record can exist for a structure, and the calls need not agree. Activity calls are given as the source filed them. Rule for the calls: active = hit-call score of the fitted dose curve at least 0.9, where 1 is the maximum; inconclusive = response in the unintended direction; inactive = score below 0.9.

How the values were obtained:
[1] = ATG_M_06_XSP2: Attagene TRANS-FACTORIAL Multi-Species (XSP2) HepG2 Assay for M06 Transcription Factor (Internal Marker) (AID 2283811);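 note: hits are increases in signal above the DMSO baseline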
In short: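 Readout: fluorescent reporter-mRNA peaks by capillary electrophoresis after RT-PCR and HpaI digest, scored upward relative to DMSO. Transfected HepG2, 24 h chemical exposure, with 3 nM 6-alpha-fluorotestosterone and 1.5 nM norgestrel added.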

[2] = system: turtle Estrogen Receptor (ERa), gene 101933533; assay: ATG_trERa_XSP2: Attagene TRANS-FACTORIAL Multi-Species (XSP2) HepG2 Assay for turtle Estrogen Receptor (ERa) (AID 2283812);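 note: actives raise reporter signal above DMSO so AC50 reflects agonist activity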
In short: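 Readout is reporter mRNA quantified by RT-PCR with capillary electrophoresis after 24 h compound exposure, increase relative to DMSO. Uses transiently transfected human HepG2 liver cells carrying a chimeric turtle ERa-Gal4 receptor driving GAL4-UAS reporters.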

[3] = target: Estrogen receptor beta (Homo sapiens) (UniProt Q92731); assay: ATG_hERb_XSP2: Attagene TRANS-FACTORIAL Multi-Species (XSP2) HepG2 Assay for human Estrogen Receptor (ERb) (AID 2283813);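 note: actives raise reporter mRNA above DMSO so AC50 reflects agonist induction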
In short: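 Transient TRANS reporter system in HepG2: after 24 h of chemical, RNA is reverse-transcribed, reporter cDNA amplified, FAM-labelled and sized by capillary electrophoresis. Induction of the human ERb-Gal4 reporter is measured relative to DMSO.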

[4] = target: zebrafish Estrogen Receptor (ER1), esr1 (gene 259252) (UniProt P57717); assay: ATG_zfER1_XSP2: Attagene TRANS-FACTORIAL Multi-Species (XSP2) HepG2 Assay for zebrafish Estrogen Receptor (ER1) (AID 2283816)
In short: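 After 24 h compound exposure, RNA from transfected HepG2 cells was reverse-transcribed and reporter transcripts resolved by capillary electrophoresis. The TRANS format reads exogenous zebrafish ER1-Gal4 chimera activity on GAL4-UAS elements; gain of signal against DMSO.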

[5] = target: chicken Estrogen Receptor (ERa), ESR1 (gene 396099) (UniProt P06212); assay: ATG_chERa_XSP2: Attagene TRANS-FACTORIAL Multi-Species (XSP2) HepG2 Assay for chicken Estrogen Receptor (ERa) (AID 2283817);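 note: actives raise reporter signal above DMSO so AC50 reflects ER activation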
In short: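 Readout: fluorescent reporter-transcript fragments resolved by capillary electrophoresis after RT-PCR and HpaI cut. Chicken ERa-Gal4 fusion in transiently transfected HepG2, dosed for 24 h; activity taken as increase over DMSO baseline.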

[6] = system: zebrafish Estrogen Receptor (ER2a), gene 317734; assay: ATG_zfER2a_XSP2: Attagene TRANS-FACTORIAL Multi-Species (XSP2) HepG2 Assay for zebrafish Estrogen Receptor (ER2a) (AID 2283818);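 note: hits raise reporter mRNA so AC50 reflects activation of zebrafish ER2a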
In short: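 Multiplexed trans-reporter readout: RT-PCR then capillary electrophoresis of reporter transcripts after 24 h compound treatment. Human HepG2 carries transfected zebrafish ER2a-Gal4 chimera; 3 nM 6-alpha-fluorotestosterone plus 1.5 nM norgestrel present. Induction scored against DMSO.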

[7] = system: frog Estrogen Receptor (ER), gene 398734; assay: ATG_frER1_XSP2: Attagene TRANS-FACTORIAL Multi-Species (XSP2) HepG2 Assay for frog Estrogen Receptor (ER) (AID 2283821);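 note: hits raise reporter mRNA above DMSO baseline so potency means agonist or activator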
In short: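 Reporter mRNA induction, detected as fluorescence after RT-PCR and capillary electrophoresis, is the endpoint; activity is fitted upward against DMSO. Cells are human liver HepG2 carrying transfected NR-Gal4 chimeras with GAL4-UAS-driven reporters, harvested 24 h post-dosing.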

[8] = system: zebrafish Estrogen Receptor (ER2b), gene 317733; assay: ATG_zfER2b_XSP2: Attagene TRANS-FACTORIAL Multi-Species (XSP2) HepG2 Assay for zebrafish Estrogen Receptor (ER2b) (AID 2283823);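 note: fitted upward as reporter gain over DMSO so potency reflects activation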
In short: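 HepG2 human liver cells transiently transfected with multiplexed GAL4-UAS reporter units expressing chimeric NR-Gal4 proteins; compounds dosed for 24 h. Reporter mRNA quantified by RT-PCR, 6-FAM labelling and capillary electrophoresis; gain-of-signal fitted against DMSO baseline.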

[9] = target: GAL4 Transcription Factor (Internal Marker), GAL4 (gene 855828) (UniProt P04386); assay: ATG_GAL4_XSP2: Attagene TRANS-FACTORIAL Multi-Species (XSP2) HepG2 Assay for GAL4 Transcription Factor (Internal Marker) (AID 2283814);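 note: GAL4 reporter mRNA background control in MRTU transfected cells not a receptor target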
In short: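 Background-control readout: gain-of-signal fitted against DMSO. After 24 h exposure of transfected HepG2 (MRTU, GAL4-UAS reporters; 3 nM 6-alpha-fluorotestosterone, 1.5 nM norgestrel present), transcripts quantified by RT-PCR and capillary electrophoresis fluorescence.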

[10] = ATG_M_06_XSP1: Attagene TRANS-FACTORIAL Multi-Species (XSP1) HepG2 Assay for M06 Transcription Factor (Internal Marker) (AID 2283790)
In short: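 This background-control readout tracks M06 reporter mRNA, measured by RT-PCR and capillary electrophoresis. HepG2 cells transiently carrying the GAL4-UAS reporter panel were dosed for 24 h with 3 nM 6-alpha-fluorotestosterone added for partial AR stimulation; increases were scored relative to DMSO.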

[11] = ATG_M_61_XSP1: Attagene TRANS-FACTORIAL Multi-Species (XSP1) HepG2 Assay for M61 Transcription Factor (Internal Marker) (AID 2283797)
In short: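 Background-control readout: reporter transcripts measured by RT-PCR and capillary electrophoresis 24 h after dosing transiently transfected HepG2 multi-reporter cells, with 3 nM 6-alpha-fluorotestosterone present. Fitted in the positive direction relative to DMSO.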

[12] = system: zebrafish Peroxisome Proliferator-activated Receptor gamma (PPARg), gene 557037; assay: ATG_zfPPARg_XSP1: Attagene TRANS-FACTORIAL Multi-Species (XSP1) HepG2 Assay for zebrafish Peroxisome Proliferator-activated Receptor gamma (PPARg) (AID 2283801)
In short: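 Trans-activation readout of chimeric zebrafish PPARg–GAL4 in transiently transfected human HepG2 cells, 24 h chemical exposure (medium includes 3 nM 6-alpha-fluorotestosterone). Reporter transcripts measured by RT-PCR and capillary electrophoresis, fitted as gain over DMSO.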

[13] = target: Nuclear receptor subfamily 1 group I member 2 (Mus musculus) (UniProt O54915); assay: ATG_mPXR_XSP1: Attagene TRANS-FACTORIAL Multi-Species (XSP1) HepG2 Assay for mouse Pregnane X Receptor (PXR) (AID 2283803)
In short: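 Transiently transfected HepG2 cells expressing a receptor-Gal4 chimera drive a GAL4-UAS reporter; 3 nM 6-alpha-fluorotestosterone included. Reporter mRNA read 24 h post-dose by RT-PCR and capillary electrophoresis; gain of signal relative to DMSO.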

[14] = target: human Thyroid hormone Receptor alpha (TRa), THRA (gene 7067) (UniProt P10827); assay: ATG_hTRa_XSP1: Attagene TRANS-FACTORIAL Multi-Species (XSP1) HepG2 Assay for human Thyroid hormone Receptor alpha (TRa) (AID 2283805)
In short: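 Reporter transcripts from the human TRa-Gal4 TRANS unit quantified by RT-PCR, fluorescent labeling and capillary electrophoresis after 24 hours of chemical exposure in transfected HepG2 cells; medium contains 3 nM 6-alpha-fluorotestosterone. Positive direction fit against DMSO.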

[15] = target: zebrafish Thyroid Hormone Receptor alpha (TRa), thraa (gene 30670) (UniProt Q98867); assay: ATG_zfTRa_XSP1: Attagene TRANS-FACTORIAL Multi-Species (XSP1) HepG2 Assay for zebrafish Thyroid Hormone Receptor alpha (TRa) (AID 2283807)
In short: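 Reporter transcripts driven by a chimeric zebrafish TRa–Gal4 protein were measured by RT-PCR with fluorescent labelling and capillary electrophoresis. These came from transiently transfected HepG2 cells after 24 h chemical exposure, with 3 nM 6-alpha-fluorotestosterone added; baseline was DMSO.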

[16] = target: human Thyroid hormone Receptor beta (TRb), THRB (gene 7068) (UniProt P10828); assay: ATG_hTRb_XSP1: Attagene TRANS-FACTORIAL Multi-Species (XSP1) HepG2 Assay for human Thyroid hormone Receptor beta (TRb) (AID 2283808)
In short: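 Readout is reporter mRNA induction measured by RT-PCR, fluorescent labelling and capillary electrophoresis, fitted upward relative to DMSO. Transiently transfected human HepG2 cells expressing NR-Gal4 chimeras were dosed for 24 h, medium containing 3 nM 6-alpha-fluorotestosterone.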

[17] = ATG_XTT_Cytotoxicity_XSP1: Cytotoxicity Assessment in the Attagene TRANS-FACTORIAL Multi-Species (XSP1) HepG2 Assay (AID 2283810)
In short: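 XTT viability readout taken at 24 hours post-dosing in HepG2 liver cells co-treated with 3 nM 6-alpha-fluorotestosterone. Signal loss relative to DMSO controls reflects cytotoxicity.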

[18] = system: turtle Androgen Receptor (AR), gene 101947425; assay: ATG_trAR_XSP2: Attagene TRANS-FACTORIAL Multi-Species (XSP2) HepG2 Assay for turtle Androgen Receptor (AR) (AID 2283815);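 for AC50: potency for gain of reporter signal meaning activation above DMSO baseline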
In short: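 Reporter transcripts were quantified via RT-PCR and capillary electrophoresis and fitted upward against DMSO. Transiently transfected human HepG2 cells carrying NR-Gal4 chimeras were exposed 24 h, with 3 nM 6-alpha-fluorotestosterone plus 1.5 nM norgestrel added.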

[19] = system: chicken Androgen Receptor (AR), gene 422165; assay: ATG_chAR_XSP2: Attagene TRANS-FACTORIAL Multi-Species (XSP2) HepG2 Assay for chicken Androgen Receptor (AR) (AID 2283819);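 note: hits raise reporter mRNA above DMSO so potency is for activation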
In short: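 Readout is reporter mRNA induction via RT-PCR/capillary electrophoresis after 24 h chemical exposure, positive direction relative to DMSO. Transiently transfected HepG2 express chimeric chicken AR–GAL4; AR stimulated by 3 nM 6-alpha-fluorotestosterone and 1.5 nM norgestrel.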

[20] = ATG_M_19_XSP2: Attagene TRANS-FACTORIAL Multi-Species (XSP2) HepG2 Assay for M32 Transcription Factor (Internal Marker) (AID 2283822)
In short: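 Internal background marker in a multi-species nuclear receptor TRANS panel: transfected HepG2 cells exposed 24 h, with 3 nM 6-alpha-fluorotestosterone and 1.5 nM norgestrel present. Readout is RT-PCR of reporter transcripts resolved by capillary electrophoresis, gain-of-signal versus DMSO.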

Measured: AC50

Chain of chicken Estrogen Receptor (ERa), ESR1 (gene 396099) (P06212 whole entry, looked up, the tested form may be a part): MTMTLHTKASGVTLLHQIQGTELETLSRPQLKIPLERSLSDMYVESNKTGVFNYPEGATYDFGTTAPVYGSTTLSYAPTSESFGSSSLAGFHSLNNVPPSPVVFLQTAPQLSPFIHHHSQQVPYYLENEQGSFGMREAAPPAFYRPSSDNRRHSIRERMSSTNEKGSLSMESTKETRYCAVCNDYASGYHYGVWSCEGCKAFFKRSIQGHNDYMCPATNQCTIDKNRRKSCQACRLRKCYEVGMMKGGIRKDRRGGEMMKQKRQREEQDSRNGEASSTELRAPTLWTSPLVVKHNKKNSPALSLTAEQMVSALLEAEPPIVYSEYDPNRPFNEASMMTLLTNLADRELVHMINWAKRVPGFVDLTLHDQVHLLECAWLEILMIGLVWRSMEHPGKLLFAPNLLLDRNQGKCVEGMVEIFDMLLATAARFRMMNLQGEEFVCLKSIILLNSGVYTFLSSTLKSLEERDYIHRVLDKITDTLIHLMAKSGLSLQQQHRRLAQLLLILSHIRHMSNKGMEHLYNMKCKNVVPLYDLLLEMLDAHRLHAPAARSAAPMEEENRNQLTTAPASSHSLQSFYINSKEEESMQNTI
Chain of Estrogen receptor beta (Homo sapiens) (Q92731 whole entry, looked up, the tested form may be a part): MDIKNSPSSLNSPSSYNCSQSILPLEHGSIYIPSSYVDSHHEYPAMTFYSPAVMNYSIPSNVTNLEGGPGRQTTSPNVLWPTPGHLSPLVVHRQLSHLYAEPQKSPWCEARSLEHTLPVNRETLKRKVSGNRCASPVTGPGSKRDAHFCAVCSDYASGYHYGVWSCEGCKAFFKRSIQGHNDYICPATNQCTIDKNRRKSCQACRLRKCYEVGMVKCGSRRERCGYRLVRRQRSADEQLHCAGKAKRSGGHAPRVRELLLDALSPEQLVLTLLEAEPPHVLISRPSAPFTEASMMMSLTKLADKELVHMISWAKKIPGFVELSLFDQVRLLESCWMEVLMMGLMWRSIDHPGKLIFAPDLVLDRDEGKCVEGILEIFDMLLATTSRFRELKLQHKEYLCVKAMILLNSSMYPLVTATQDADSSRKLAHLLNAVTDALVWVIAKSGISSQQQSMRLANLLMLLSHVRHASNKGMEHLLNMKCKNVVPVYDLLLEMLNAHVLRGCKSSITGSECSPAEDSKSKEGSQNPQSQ
Chain of GAL4 Transcription Factor (Internal Marker), GAL4 (gene 855828) (P04386 whole entry, looked up, the tested form may be a part): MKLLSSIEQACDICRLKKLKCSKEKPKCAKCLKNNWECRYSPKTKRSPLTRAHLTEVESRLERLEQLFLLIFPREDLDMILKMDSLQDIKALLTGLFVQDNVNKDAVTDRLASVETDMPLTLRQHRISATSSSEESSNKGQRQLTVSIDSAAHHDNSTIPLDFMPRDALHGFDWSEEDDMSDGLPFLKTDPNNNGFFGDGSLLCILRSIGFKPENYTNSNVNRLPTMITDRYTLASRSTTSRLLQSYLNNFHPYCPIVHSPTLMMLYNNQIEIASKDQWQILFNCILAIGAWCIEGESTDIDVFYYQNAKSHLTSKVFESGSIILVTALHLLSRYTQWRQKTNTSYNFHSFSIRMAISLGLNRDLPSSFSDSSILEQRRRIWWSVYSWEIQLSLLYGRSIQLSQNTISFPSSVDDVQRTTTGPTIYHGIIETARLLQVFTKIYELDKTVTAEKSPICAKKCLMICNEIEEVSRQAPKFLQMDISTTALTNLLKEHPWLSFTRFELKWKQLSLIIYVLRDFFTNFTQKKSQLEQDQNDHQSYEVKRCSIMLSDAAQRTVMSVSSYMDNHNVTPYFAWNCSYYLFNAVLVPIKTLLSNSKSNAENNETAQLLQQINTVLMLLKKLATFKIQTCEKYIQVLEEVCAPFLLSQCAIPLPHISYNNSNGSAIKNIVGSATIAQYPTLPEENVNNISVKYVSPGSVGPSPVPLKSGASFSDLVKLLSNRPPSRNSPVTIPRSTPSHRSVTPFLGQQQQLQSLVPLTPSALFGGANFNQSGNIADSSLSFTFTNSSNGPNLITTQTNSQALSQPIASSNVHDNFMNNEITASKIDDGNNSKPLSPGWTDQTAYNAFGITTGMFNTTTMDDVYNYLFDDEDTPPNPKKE
Chain of zebrafish Estrogen Receptor (ER1), esr1 (gene 259252) (P57717 whole entry, looked up, the tested form may be a part): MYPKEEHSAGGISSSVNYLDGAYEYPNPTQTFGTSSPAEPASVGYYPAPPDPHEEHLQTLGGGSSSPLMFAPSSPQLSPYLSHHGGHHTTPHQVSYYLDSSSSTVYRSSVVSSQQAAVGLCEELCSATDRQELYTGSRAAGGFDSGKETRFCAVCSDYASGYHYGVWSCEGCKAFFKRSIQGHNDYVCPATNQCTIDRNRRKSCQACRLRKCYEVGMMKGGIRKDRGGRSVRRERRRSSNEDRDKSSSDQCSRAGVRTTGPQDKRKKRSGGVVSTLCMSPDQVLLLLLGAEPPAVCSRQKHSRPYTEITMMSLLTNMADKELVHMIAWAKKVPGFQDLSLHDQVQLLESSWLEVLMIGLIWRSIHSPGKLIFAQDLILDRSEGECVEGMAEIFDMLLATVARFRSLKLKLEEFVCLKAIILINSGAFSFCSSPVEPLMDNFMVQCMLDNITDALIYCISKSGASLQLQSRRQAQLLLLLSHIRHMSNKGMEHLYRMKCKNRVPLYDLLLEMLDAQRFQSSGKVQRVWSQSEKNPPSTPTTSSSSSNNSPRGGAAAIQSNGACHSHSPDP
Chain of human Thyroid hormone Receptor alpha (TRa), THRA (gene 7067) (P10827 whole entry, looked up, the tested form may be a part): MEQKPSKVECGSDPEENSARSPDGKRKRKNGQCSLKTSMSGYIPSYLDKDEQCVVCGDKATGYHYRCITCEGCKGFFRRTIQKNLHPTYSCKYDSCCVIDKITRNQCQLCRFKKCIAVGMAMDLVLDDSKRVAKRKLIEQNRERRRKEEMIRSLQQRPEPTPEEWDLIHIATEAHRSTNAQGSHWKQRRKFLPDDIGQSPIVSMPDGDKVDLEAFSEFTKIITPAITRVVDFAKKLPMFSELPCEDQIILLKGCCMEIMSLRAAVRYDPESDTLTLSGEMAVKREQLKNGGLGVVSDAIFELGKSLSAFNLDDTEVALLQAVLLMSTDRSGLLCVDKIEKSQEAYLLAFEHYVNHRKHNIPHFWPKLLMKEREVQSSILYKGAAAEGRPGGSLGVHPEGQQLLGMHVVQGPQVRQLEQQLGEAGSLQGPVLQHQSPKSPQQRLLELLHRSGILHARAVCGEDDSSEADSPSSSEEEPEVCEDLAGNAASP
Chain of zebrafish Thyroid Hormone Receptor alpha (TRa), thraa (gene 30670) (Q98867 whole entry, looked up, the tested form may be a part): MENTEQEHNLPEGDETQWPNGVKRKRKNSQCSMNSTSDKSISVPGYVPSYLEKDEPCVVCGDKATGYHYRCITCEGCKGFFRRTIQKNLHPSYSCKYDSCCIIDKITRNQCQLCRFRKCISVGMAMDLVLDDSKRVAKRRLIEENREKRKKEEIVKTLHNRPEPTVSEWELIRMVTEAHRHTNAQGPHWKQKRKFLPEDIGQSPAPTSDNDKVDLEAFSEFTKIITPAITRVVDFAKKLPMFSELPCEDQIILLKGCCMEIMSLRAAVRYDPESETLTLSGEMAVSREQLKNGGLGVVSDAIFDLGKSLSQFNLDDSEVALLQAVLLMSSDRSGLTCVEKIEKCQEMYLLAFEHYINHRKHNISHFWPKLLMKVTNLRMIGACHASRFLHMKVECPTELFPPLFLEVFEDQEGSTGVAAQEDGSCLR
Chain of human Thyroid hormone Receptor beta (TRb), THRB (gene 7068) (P10828 whole entry, looked up, the tested form may be a part): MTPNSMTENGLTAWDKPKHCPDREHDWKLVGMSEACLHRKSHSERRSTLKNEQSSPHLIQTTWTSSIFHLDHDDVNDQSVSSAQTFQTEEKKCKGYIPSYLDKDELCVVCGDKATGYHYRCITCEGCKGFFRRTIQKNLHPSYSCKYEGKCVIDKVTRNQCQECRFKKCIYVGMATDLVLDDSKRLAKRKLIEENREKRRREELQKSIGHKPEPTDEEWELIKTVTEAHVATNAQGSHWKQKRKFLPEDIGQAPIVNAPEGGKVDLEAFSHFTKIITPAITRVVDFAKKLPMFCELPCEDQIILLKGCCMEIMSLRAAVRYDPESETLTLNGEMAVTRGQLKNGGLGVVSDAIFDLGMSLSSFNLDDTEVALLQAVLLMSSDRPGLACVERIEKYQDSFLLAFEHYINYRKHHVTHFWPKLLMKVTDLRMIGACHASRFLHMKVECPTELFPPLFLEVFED
Chain of Nuclear receptor subfamily 1 group I member 2 (Mus musculus) (O54915 whole entry, looked up, the tested form may be a part): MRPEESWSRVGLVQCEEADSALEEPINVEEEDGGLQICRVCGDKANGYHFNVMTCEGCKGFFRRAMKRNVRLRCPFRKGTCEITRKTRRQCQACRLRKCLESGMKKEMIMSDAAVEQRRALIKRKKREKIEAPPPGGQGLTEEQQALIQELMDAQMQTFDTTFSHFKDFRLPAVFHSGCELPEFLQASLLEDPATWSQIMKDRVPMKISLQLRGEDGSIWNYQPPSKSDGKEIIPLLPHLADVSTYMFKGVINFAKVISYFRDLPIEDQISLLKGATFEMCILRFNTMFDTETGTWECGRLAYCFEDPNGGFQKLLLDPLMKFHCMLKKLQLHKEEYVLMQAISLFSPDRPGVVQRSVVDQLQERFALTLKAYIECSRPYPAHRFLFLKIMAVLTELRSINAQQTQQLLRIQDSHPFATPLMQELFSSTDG

BrCc1cccc(Oc2ccccc2)c1
active: [2] 15.9 µM and 18.2 µM | [3] 21.3 µM and 7.91 µM | [4] 100 µM | [5] 27.5 µM and 21.5 µM | [6] 19.2 µM and 11.9 µM | [7] 7.78 µM and 26.9 µM | [8] 34.9 µM and 12.4 µM
inactive: [1] | [4]

Clc1ccc(C(c2ccccc2Cl)C(Cl)Cl)cc1 (stereo not drawn)
inactive: [1]
active: [2] 1.29 µM and 8.5 µM | [3] 3.01 µM and 5.58 µM | [4] 4.61 µM and 12.7 µM | [5] 3.1 µM and 7.58 µM | [6] 2.3 µM and 2.61 µM | [7] 2.74 µM and 4.46 µM | [8] 2.37 µM and 1.97 µM

Cc1cc(=O)oc2cc(N(C)C)ccc12
inactive: [1] | [2] | [3] | [9] | [4] | [5] | [6]
active: [2] 49.9 µM | [5] 31.4 µM | [6] 100 µM | [7] 19.2 µM and 27.6 µM | [8] 77.1 µM and 100 µM

OCc1cccc(Oc2ccccc2)c1
active: [2] 17.1 µM and 11.5 µM | [3] 26.9 µM and 8.78 µM | [4] 37.7 µM | [5] 16 µM and 6.22 µM | [6] 23.5 µM and 14.7 µM | [7] 27 µM and 27.1 µM | [8] 46.5 µM and 12.4 µM
inactive: [1] | [9] | [4]

CCCCC(CC)COC(=O)c1ccc(O)cc1 (stereo not drawn)
inactive: [10] | [11] | [12] | [13] | [14] | [15] | [16] | [9] | [20]
active: [17] 63.8 µM | [2] 25.3 µM | [18] 53.2 µM | [4] 52.2 µM | [5] 6.15 µM | [6] 33.4 µM | [19] 51.9 µM | [7] 49.9 µM | [8] 16.3 µM

Oc1ccc2cc(SSc3ccc4cc(O)ccc4c3)ccc2c1
active: [2] 1.07 µM | [4] 2.96 µM | [5] 2.29 µM and 634 nM | [6] 0.822 µM | [19] 40.7 µM | [8] 2.56 µM and 2.52 µM
inactive: [1] | [2] | [18] | [4] | [19] | [7]

O=c1c(O)c(-c2ccc(O)cc2)oc2cc(O)cc(O)c12
active: [2] 2.27 µM and 1.08 µM | [18] 3.01 µM and 1.32 µM | [4] 1.68 µM and 954 nM | [5] 3 µM and 1.53 µM | [6] 1.61 µM and 981 nM | [19] 3.26 µM and 1.35 µM | [7] 2.48 µM and 1.49 µM | [8] 2.83 µM and 1.85 µM
inactive: [1]
